High-throughput results as filed in PubChem.
A selection: hits, their analogues and other compounds. The true share with any hit is near 1.6%.
KCNQ2 pot = potentiators of rat KCNQ2 potassium channel; Potassium voltage-gated channel subfamily KQT member 2 (Rattus norvegicus), O88943; CHO-K1 KCNQ2, FluxOR thallium flux fluorescence; active compounds read high; B-score at 10 µM; 310,000 tested, 0.54% active;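 active = fluorescence ratio B-score at least 3 SD of library B-scores, with initial fluorescence B-score within 3 of them, cut at about 5.3 in these data; same plate scores as AID 2156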;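 also: B-score of peak minus minimum over baseline fluorescence ratio after K+ and Tl+ stimulus; positive B-score means potentiation of KCNQ2 with more thallium influx and brighter signal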
KCNQ2 block = rat KCNQ2 potassium channel inhibitors, primary screen, cell-based, CHO-K1, FluxOR thallium flux, B-score; Potassium voltage-gated channel subfamily KQT member 2 (Rattus norvegicus), O88943; 20 min; active compounds read low; B-score at 10 µM; 310,000 tested, 1.1% active; AID 2156, 2009;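 active = fluorescence ratio B-score at most minus 3 library SDs, with starting brightness B-score within 2 library SDs, cut at about -5.5 in these data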
Kir21 conf inh = mouse Kir2.1 channel blockers, retest, confirmation, cell-based, FluxOR thallium flux, duplicate | 2,300 tested, 41% active | Kir2.1-expressing cells, FluxOR thallium flux fluorescence; active compounds read low | AID 2032, 2009 | Tl flux remaining, % of negative control (active compounds read low), % at 10 µM | shares compounds with KCNQ2 pot;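 active = Primary-screen hit whose thallium flux fell at least 3 control SD below untreated wells in both duplicates, with normal baseline fluorescence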;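 also: 0% = blank wells without stimulus and 100% = stimulated no-compound controls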
HEK293 Tl flux = counter-screen for Kir2.1 inhibitors: effect in parental HEK293 cells; shares compounds with KCNQ2 pot; FluxOR thallium flux fluorescence; 0% = unstimulated blank wells; FluxOR signal as % of negative control (100 = no effect), % at 10 µM; 2,300 tested, 19% active;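 active = dye signal at least 3 control SD above or below untreated wells in both duplicates, raw fluorescence within 3, either direction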;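 also: percent is based on the flux ratio of peak minus minimum fluorescence over baseline F0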
CHO-K1 ctr = nonspecific thallium flux increase in parental CHO-K1, confirmation, counter-screen for KCNQ2 potentiator project, cell-based, FluxOR thallium flux, duplicate; 1,200 tested, 43% active; AID 2282, 2010; parental CHO-K1 cells, FluxOR thallium flux fluorescence; zero = vehicle mean+3SD, 100% = vehicle-minus-blank window; activity increase over 3SD of controls, % at 10 µM; shares compounds with KCNQ2 pot;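 active = signal rise of at least 3 SD above the untreated control mean, in both duplicate wells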;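 also: counter screen of KCNQ2 potentiator hits so any rise reflects channel-independent effects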
KCNQ1 pot spec = human KCNQ1 channel potentiation off-target, confirmation, selectivity assay for KCNQ2 potentiator project, cell-based, CHO, FluxOR thallium flux; shares compounds with KCNQ2 pot; CHO KCNQ1 stable, FluxOR thallium flux fluorescence; beyond 3SD, as % of vehicle-control signal; activation over 3SD threshold, % at 10 µM; 1,200 tested, 28% active; AID 2283, 2010;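 active = fluorescence ratio rise of at least 3 SD of vehicle wells above their mean, in both replicate wells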;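 also: 0% = vehicle mean plus 3 SD and 100% = vehicle minus unstimulated blank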
Target sequence (P51787 whole entry, looked up): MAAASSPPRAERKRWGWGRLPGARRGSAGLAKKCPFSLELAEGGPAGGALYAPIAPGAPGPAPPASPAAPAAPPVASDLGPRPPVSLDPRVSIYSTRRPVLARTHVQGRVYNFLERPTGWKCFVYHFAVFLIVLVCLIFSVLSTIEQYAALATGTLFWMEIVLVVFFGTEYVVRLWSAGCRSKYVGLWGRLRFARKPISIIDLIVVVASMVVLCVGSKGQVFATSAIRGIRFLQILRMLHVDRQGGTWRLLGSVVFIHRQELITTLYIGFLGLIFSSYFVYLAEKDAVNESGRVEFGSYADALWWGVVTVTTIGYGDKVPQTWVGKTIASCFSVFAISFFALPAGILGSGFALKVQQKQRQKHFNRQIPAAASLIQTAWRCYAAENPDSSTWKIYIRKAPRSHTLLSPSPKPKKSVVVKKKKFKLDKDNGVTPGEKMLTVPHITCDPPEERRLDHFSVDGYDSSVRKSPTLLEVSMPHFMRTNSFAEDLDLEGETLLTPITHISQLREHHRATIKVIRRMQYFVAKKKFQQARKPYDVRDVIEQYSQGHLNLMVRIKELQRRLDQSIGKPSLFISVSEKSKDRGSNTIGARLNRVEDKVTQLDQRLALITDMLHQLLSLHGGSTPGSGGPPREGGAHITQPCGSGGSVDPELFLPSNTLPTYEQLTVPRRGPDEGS
KCNQ2 pot confirm = rat KCNQ2 channel potentiators, confirmation, cell-based, CHO, FluxOR thallium flux, duplicate; CHO-KCNQ2 cells, FluxOR thallium flux fluorescence; 1,200 tested, 68% active; AID 2287, 2010; shares compounds with KCNQ2 pot; potentiation, less the hit threshold, % at 10 µM;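 active = fluorescence ratio rising 3 SD or more over the vehicle control mean in both replicates, plus primary screen hit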;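 also: peak minus minimum thallium fluorescence divided by baseline after K/Tl stimulus; 0% = vehicle mean plus 3 SD and 100% = vehicle minus unstimulated blank difference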
Kir21 spec = mouse Kir2.1 channel activation off-target, confirmation, selectivity assay for KCNQ2 potentiator project, cell-based, HEK293, FluxOR thallium flux; HEK293 Kir2.1, FluxOR thallium flux fluorescence; 1,200 tested, 2% active; shares compounds with KCNQ2 pot; AID 2345, 2010; activity over 3SD threshold, % at 10 µM;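 active = fluorescence ratio rise of at least 3 SD above the vehicle-control mean, seen in both replicates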;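 also: 0% = vehicle mean plus 3 SD and 100% = vehicle minus no-stimulus blank window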
KCNQ2 W236L pot = potentiators of retigabine-insensitive KCNQ2 W236L, mechanism study for KCNQ2 potentiator project, cell-based, rat KCNQ2 W236L, CHO, automated patch clamp. shares compounds with KCNQ2 pot. automated patch clamp current. current increase over 3SD of negative controls (%), active compounds read high, % at 25 µM. 940 tested, 10% active. AID 2558, 2010;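 active = current increase at least 3 SD of the untreated controls above them in both duplicate recordings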
* hit, by the source's call.

For CCC(Oc1ccccc1)C(=O)Nc1ccccc1N1CCCC1 (configuration not stated) the results were KCNQ2 block inactive.
Screening O=C(Cc1cccc(F)c1)Nc1ccc2c(c1)CCC2 returned KCNQ2 pot 5.5*, KCNQ2 block inactive, Kir21 conf inh inactive, HEK293 Tl flux inactive, CHO-K1 ctr 3.6*, KCNQ1 pot spec -13, KCNQ2 pot confirm 21*, Kir21 spec -25 and KCNQ2 W236L pot inactive.
Screening O=C(COc1ccccc1Cl)Nc1nnc(S(=O)(=O)N2CCCCCC2)s1 returned KCNQ2 pot 0.03 and KCNQ2 block inactive.
For Cc1c(NC(=O)CN2CCCC(C)C2)ccc2nsnc12 (configuration not stated) the results were KCNQ2 block inactive.
`CCN(CC)S(=O)(=O)c1ccc(C(=O)NC(C)(C)C)cc1` gave KCNQ2 block inactive.
Cc1cc2ccccc2n1CCNC(=O)c1ccc(Br)o1 was read as KCNQ2 block inactive.
Screening O=C(Cc1cccs1)NNC(=O)C12CC3CC(CC(C3)C1)C2 returned KCNQ2 pot 1.2 and KCNQ2 block inactive.
For CCOc1ccccc1C1NC(=O)CCC1[N+](=O)[O-] (configuration not stated) the results were KCNQ2 block inactive.
`CN(CC(=O)Nc1ccc(N2CCOCC2)cc1)CC(=O)Nc1ccc(Cl)cc1[N+](=O)[O-]` gave KCNQ2 block inactive.
For COc1ccc(CCNC(=O)c2ccc3nc[nH]c3c2)cc1 the results were KCNQ2 pot 0.23 and KCNQ2 block inactive.
`O=c1c2ccccc2nc(-c2ccco2)n1/N=C/c1ccco1` gave KCNQ2 pot 2.8 and KCNQ2 block inactive.
For COc1cc(CC(=O)Nc2ccc3c(c2)CCC3)cc(OC)c1OC the results were KCNQ2 pot 0.88 and KCNQ2 block inactive.
`S=c1[nH]cnc2scc(-c3ccc(Br)cc3)c12` gave KCNQ2 pot 5.6*, KCNQ2 block inactive, Kir21 conf inh inactive, HEK293 Tl flux 194%*, CHO-K1 ctr -3, KCNQ1 pot spec -17, KCNQ2 pot confirm -5, Kir21 spec -20 and KCNQ2 W236L pot inactive.
`CN(C)c1ccc(C2OC(=O)C(C)(C)C(=O)C2(C)C)cc1` (configuration not stated) gave KCNQ2 block inactive.
Screening COc1ccc(C(=O)CN2Cc3ccccc3C2=N)cc1 returned KCNQ2 pot 0.08, KCNQ2 block inactive, Kir21 conf inh 24%* and HEK293 Tl flux inactive.
Screening COc1cccc(C(C)NC(=S)NCc2ccc(Cl)cc2)c1 (configuration not stated) returned KCNQ2 pot 0.34, KCNQ2 block inactive, Kir21 conf inh 52%* and HEK293 Tl flux inactive.
Screening Cc1ccc(-c2csc3ncn(CC(=O)O)c(=O)c23)cc1C returned KCNQ2 pot 1 and KCNQ2 block inactive.
Screening CCCCn1cnc(C(=O)OCC)c1N returned KCNQ2 pot 1.4 and KCNQ2 block inactive.
`CC1=NN(C(=O)c2ccccc2C)C(O)(c2ccc(Cl)cc2)C1` (configuration not stated) gave KCNQ2 pot 11*, KCNQ2 block inactive, Kir21 conf inh inactive, HEK293 Tl flux inactive, CHO-K1 ctr 22*, KCNQ1 pot spec -16, KCNQ2 pot confirm -14 and Kir21 spec -35.
CCCCN(CCCC)c1nc(OC)nc(-n2nnc(C(C)=O)c2C)n1 was read as KCNQ2 pot 8*, KCNQ2 block inactive, Kir21 conf inh inactive, HEK293 Tl flux inactive, CHO-K1 ctr -12, KCNQ1 pot spec -8, KCNQ2 pot confirm -8, Kir21 spec -43 and KCNQ2 W236L pot inactive.
`Cc1ccc(CNCC(O)(c2ccccc2)c2ccccc2)cc1` gave KCNQ2 block inactive, Kir21 conf inh 42%* and HEK293 Tl flux inactive.
For CCc1ccc2c(c1)c(N=NC1=NC(=O)CS1)c(O)n2CC the results were KCNQ2 pot 9.7*, KCNQ2 block inactive, Kir21 conf inh inactive, HEK293 Tl flux 224%*, CHO-K1 ctr -26, KCNQ1 pot spec -11, KCNQ2 pot confirm 28*, Kir21 spec -20 and KCNQ2 W236L pot inactive.
`COc1ccc(C(CC(=O)O)NS(=O)(=O)c2ccc3c(c2)N(C(C)=O)CC(C)O3)cc1` (configuration not stated) gave KCNQ2 pot 0.72 and KCNQ2 block inactive.
`C=CCOc1ccc(CN(C)CC(O)COc2ccc(CCC(C)=O)cc2)cc1` (configuration not stated) gave KCNQ2 pot 1.1 and KCNQ2 block inactive.
`COc1ccc(S(=O)(=O)NCc2csc(-c3cccnc3)n2)cc1` gave KCNQ2 pot 0.52 and KCNQ2 block inactive.
Screening Nc1[nH]n2c(=O)cc(-c3ccccc3)nc2c1N=Nc1ccc(S(N)(=O)=O)cc1 returned KCNQ2 pot 1.4 and KCNQ2 block inactive.
For CCN(CC)CCN(C(=O)Cn1nnc(-c2ccc(C)o2)n1)C(C(=O)NC1CCCC1)c1ccc(F)cc1 (configuration not stated) the results were KCNQ2 pot 1.3 and KCNQ2 block inactive.
Screening CC1CCCCC1n1c(=S)[nH]c2ccccc2c1=O (configuration not stated) returned KCNQ2 pot 6.6*, KCNQ2 block inactive, Kir21 conf inh inactive, HEK293 Tl flux 208%*, CHO-K1 ctr 0.6*, KCNQ1 pot spec 20*, KCNQ2 pot confirm 19*, Kir21 spec -24 and KCNQ2 W236L pot inactive.
Screening CN(C)C(=O)C(OC(=O)c1ccc2ccccc2n1)c1ccccc1 (configuration not stated) returned KCNQ2 block inactive.
For Cc1ccc(C(C)NC(=O)C2CCCC2)c(C)c1 (configuration not stated) the results were KCNQ2 pot 0.67 and KCNQ2 block inactive.
